Experimental findings from PubChem BioAssay AID1463 (National Center for Advancing Translational Sciences (NCATS), 2008) are described below.

SMILES strings stand for the structures. In all, about 280,000 compounds went through this assay and about 2,600 (0.93%) were called active. Inconclusive results (about 8%) are left out. Calls come from the whole dose curve; as a rule, active = well fitted curve in the direction sought with a large enough effect; inconclusive = small, poorly fitted or top-dose-only effect; inactive = flat fitted curve, though single readings scatter. The list comes from a sample in which actives are over-represented; it also holds similar structures and randomly drawn compounds.
% is set by controls: 0 for no effect and ±100 for the full control effect; potency is the fitted concentration of half-maximal effect; tags give direction and shape of the fitted curve or compound fluorescence and quenching.

A short description of the assay: Counterscreen qHTS for Inhibitors of Tau Fibril Formation, Fluorescence Polarization. Note: nearly all actives have a fitted effect of over 55% in size. The settings on record: tau K18 P301L Alexa594 fluorescence, heparin fibrillization; series mostly up to 57.7 µM; activity change, negative = decrease: at the top concentration. Put shortly: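 Human tau K18 P301L (15 uM unlabeled, 0.24 uM Alexa 594-labeled) in 100 mM sodium acetate pH 7 with 20 uM heparin, 6 hr at 37 C. ThT 30 uM added, 1 hr ambient; Alexa 594 FP and total fluorescence read at 555/632 nm.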
(A counterscreen serves to expose hits that act by an unwanted route or on another target.)
Regarding `COc1ccc(NC(=O)c2c(SC)nsc2SC)cc1`, the “activity change, negative = decrease” value was -3.33% (inactive).

In the case of `O=c1[nH]c(N2CCN(Cc3ccc4c(c3)OCO4)CC2)nc2c1CCCC2`, the “activity change, negative = decrease” value was 5.42% (inactive).

On to `Cc1cc(C)cc(-n2ccnc2SCC(=O)Nc2nc3ccccc3s2)c1`, for which the “activity change, negative = decrease” value is -11.2% (inactive).

For the compound `CCc1ccccc1NC(=O)N1CCN(C(=O)c2nsc3ccccc23)CC1`, the “activity change, negative = decrease” value was -5.01% (inactive).

For the compound `CCOc1ccccc1C(=O)NCc1ccc2c(c1)CCN2C(=O)c1ccc(F)cc1`, the “activity change, negative = decrease” value is -12.3% (inactive).

Take `CCn1cc(NC(=O)Nc2ccc(OC)c(OC)c2)c(C(N)=O)n1`: the “activity change, negative = decrease” value is -7.73% (inactive).

On to `Cc1ccc(CSc2nc3cccnc3n2Cc2ccc(C(=O)NC3CC3)cc2)cc1`, for which the “activity change, negative = decrease” value is 2.64% (inactive).

Turning to `Fc1ccc2[nH]c3c(N4CCSCC4)ncnc3c2c1`, the “activity change, negative = decrease” value was -10.8% (inactive).

Consider `Nc1nc(SCc2ccccc2Cl)n[nH]1`, for which the “activity change, negative = decrease” value is -6.77% (inactive).

`COc1ccc(NC(=O)c2ccco2)cc1NC(=O)COc1ccc(C)c(C)c1`: the “activity change, negative = decrease” value was -16.3% (inactive).

Turning to `Cc1nc(C)c(-c2csc(NCCc3ccccc3)n2)s1`, the “activity change, negative = decrease” value was -27.9% (inactive).

Regarding `CCc1ccc(CNC(=O)c2ccc(CS(=O)c3ccc(Br)cc3)o2)cc1` (stereo unspecified), the “activity change, negative = decrease” value is -8.58% (inactive).

For the compound `CC(C)(C)OC(=O)N1CCC(c2c(C(=O)N3CCc4ccccc4C3)cnn2-c2ccc(F)cc2)CC1`, the “activity change, negative = decrease” value is -6.75% (inactive).

Turning to `CCCNc1ncnc2c1c(-c1ccccc1)cn2-c1ccc(OCC)cc1`, the “activity change, negative = decrease” value is -8.19% (inactive).

As for `COc1cccc(Nc2nc(N)c([N+](=O)[O-])c(NCc3ccco3)n2)c1`, the Potency was 3.16 µM [quencher] (active).

Turning to `Oc1ccc(N=Cc2sc3ccccc3c2Cl)cc1`, the Potency is 10 µM [quencher] (active).

In the case of `CCOC(=O)c1c(C)[nH]c(CCC(=O)NCCCN2CCN(c3cc(C)ccc3C)CC2)c1C`, the “activity change, negative = decrease” value was -23.4% (inactive).

As for `CCOc1cc(C2C(C(=O)Nc3ccc(OC)cc3)=C(C)Nc3nc(SC)nn32)ccc1O` (stereo unspecified), the “activity change, negative = decrease” value was -21.9% (inactive).

Regarding `CCCCN(CC)CCCNC(=O)c1nn(C)c2c1CSc1ccccc1-2`, the “activity change, negative = decrease” value is -8.6% (inactive).

`Oc1ccc2ccccc2c1N=Nc1nccs1`: the Potency is 12.6 µM [quencher] (active).

As for `COc1cccc(C(=O)N(Cc2cccc(Cl)c2)Cc2ccco2)c1`, the “activity change, negative = decrease” value is -8.6% (inactive).

Turning to `Cc1cccc(NC(=S)NCc2ccc3[nH]c4c(c3c2)CCCC4)c1`, the Potency was 14.1 µM [quencher] (active).

In the case of `COc1ccc(Cl)cc1NC(=O)CCN1CCOCC1`, the “activity change, negative = decrease” value was 15.5% (inactive).

Take `CCSc1nc(-c2ccc(OC)cc2)cc(-c2ccc(OC)cc2)c1C#N`: the “activity change, negative = decrease” value is -20.3% (inactive).

On to `CCOC(=O)CN1C(C(=O)c2ccccc2)=C(OC(=O)C(C)(C)C)c2ccccc2S1(=O)=O`, for which the “activity change, negative = decrease” value is -7.8% (inactive).

Consider `CC(NC(=O)c1cc(Sc2ccc(F)cc2F)nc2ccccc12)c1ccccc1` (stereo unspecified), for which the “activity change, negative = decrease” value was -10.4% (inactive).

Take `CN1CCN(C2(CNC(=O)COc3ccc(C(C)(C)C)cc3)CCCCC2)CC1`: the “activity change, negative = decrease” value is -8.9% (inactive).

`Cc1cc(N/N=C/c2ccccc2F)c2ccccc2n1`: the “activity change, negative = decrease” value is -9.11% (inactive).

On to `COC(=O)CSc1nccc(-c2cccs2)n1`, for which the “activity change, negative = decrease” value is 0.872% (inactive).

With `Cc1ccccc1CSc1nc2c([nH]c3ccccc32)c(=O)n1C`, the “activity change, negative = decrease” value is -4.83% (inactive).

Turning to `COC(=O)c1ccc(NC(=O)CCc2c(C)nn(-c3ccc(N4CCCC4)nn3)c2C)cc1`, the “activity change, negative = decrease” value is -12.2% (inactive).

`Cc1cccc(CCNC(=O)c2ccc3c(c2)nc2n3CCC(C)C2)c1` (stereo unspecified): the “activity change, negative = decrease” value was -12.3% (inactive).

For `N#C/C(=C/c1ccc(N2CCCCC2)o1)C(=O)NCCc1c[nH]c2ccccc12`, the Potency is 15.8 µM [quencher] (active).

For the compound `NS(=O)(=O)c1ccc(NC(=S)NC(=O)c2cccc(Br)c2)cc1`, the “activity change, negative = decrease” value is -6.18% (inactive).

With `COc1ccc2[nH]cc(CCNc3ncnc4ccc(-c5ccccc5CN(C)C)cc34)c2c1`, the “activity change, negative = decrease” value is -18.8% (inactive).

In the case of `Cn1c(C(=O)N2CCC(C(=O)N3CCN(c4ccccc4)CC3)CC2)cc2sccc21`, the “activity change, negative = decrease” value is -5.95% (inactive).

`COc1cc(OC)c(OC)cc1/C=C/c1nc2ccccc2c(=O)n1-c1ccc(Br)c(C)c1`: the “activity change, negative = decrease” value is -24.9% (inactive).

Take `O=C(Nc1ccc(-c2csc(Nc3cccc(C(F)(F)F)c3)n2)cc1)c1cccc(C(F)(F)F)c1`: the Potency was 5.01 µM [quencher] (active).

As to `COc1ncnc2sc3c(c12)CCCC3`, the “activity change, negative = decrease” value is 6.33% (inactive).

Turning to `CCc1cc2c(cc3c(=O)n(CC(=O)N4CCN(c5cc(Cl)ccc5C)CC4)ncn32)s1`, the “activity change, negative = decrease” value is 0.522% (inactive).

Regarding `CCCNC(=O)CCn1nc(-c2ccccc2)c2ccccc2c1=O`, the “activity change, negative = decrease” value was -6.14% (inactive).

As for `COc1ccc(-c2cc(-c3ccc(N)cc3)nc(N)c2C#N)cc1OC`, the Potency was 28.2 µM [quencher] (active).

With `COc1ccc(NC(=O)c2cnc(Nc3ccc(C)c(Cl)c3)c3ccccc23)cc1OC`, the “activity change, negative = decrease” value is -13% (inactive).

As for `CC1CCN(S(=O)(=O)c2ccc3c(c2)N(CC(=O)NCCc2ccccc2)C(=O)CO3)CC1`, the “activity change, negative = decrease” value is -19.9% (inactive).

In the case of `CN(C)c1cccc(C(=O)Nc2nc3ccc(S(=O)(=O)NC(C)(C)C)cc3s2)c1`, the “activity change, negative = decrease” value was -26.9% (inactive).

Turning to `CCN(c1ccc(Cl)cc1)S(=O)(=O)c1nnc(NC(=O)c2ccco2)s1`, the “activity change, negative = decrease” value was -2.62% (inactive).

Take `CCN1/C(=C/C(=S)Nc2ccccc2)Sc2ccccc21`: the Potency was 10 µM [quencher] (active).

For the compound `COc1cccc(NC(=S)NCc2ccco2)c1`, the “activity change, negative = decrease” value is 1.26% (inactive).

For `O=[N+]([O-])c1cc(Br)c(O)c(/C=N/Nc2nc3ccccc3s2)c1`, the Potency is 7.94 µM [quencher] (active).

As to `COc1ccc2nc(Nc3nc4cc5c(cc4s3)OCCO5)sc2c1`, the Potency is 7.08 µM [quencher] (active).

Consider `O=C1c2ccccc2C(=O)N1CCCc1nc(-c2ccccc2)no1`, for which the “activity change, negative = decrease” value is -12.6% (inactive).

On to `Cc1ccc(C2CCN(C(=O)c3cnn(-c4ccccc4Cl)c3C3CCN(C(=O)OC(C)(C)C)CC3)C2)cc1` (stereo unspecified), for which the “activity change, negative = decrease” value was -10.5% (inactive).

For `CCn1cc2nc(SCc3cccc(F)c3)n(CCc3ccccc3)c(=O)c2n1`, the “activity change, negative = decrease” value was -19.5% (inactive).

Take `Cc1nc(NC(=O)CN(C)S(=O)(=O)c2ccc(Cl)cc2)sc1C`: the “activity change, negative = decrease” value is -18% (inactive).

`O=C1c2ccccc2C(=O)N1CCc1nn[nH]n1`: the “activity change, negative = decrease” value was 4.43% (inactive).

Consider `O=C(N/N=C/c1c(Cl)[nH]c2ccccc12)c1sc2ccccc2c1Cl`, for which the Potency was 10 µM [quencher] (active).

As for `CCOC(=O)c1[nH]c(C)c(CCC(=O)N2CCN(c3ccccc3)CC2)c1C`, the “activity change, negative = decrease” value is 0.33% (inactive).

Regarding `COc1ccccc1CC(=O)Nc1ccc([N+](=O)[O-])cc1OC`, the “activity change, negative = decrease” value is -24.8% (inactive).

On to `CCC1=Nc2cc(C(=O)NCCCOC(C)C)ccc2Sc2ccc(C)cc21`, for which the “activity change, negative = decrease” value was 3.29% (inactive).

Regarding `CCc1ccc(NC(=O)C2CCCN2S(=O)(=O)c2ccc3nc(-c4ccccc4)[nH]c3c2)cc1` (stereo unspecified), the Potency was 25.1 µM [quencher] (active).

In the case of `COc1cc(/C=N/Nc2nc3ccccc3s2)ccc1O`, the Potency is 12.6 µM [quencher] (active).

As to `CCc1ccc(NC(=O)c2cc(S(=O)(=O)NC3CCCCCC3)ccc2F)cc1`, the “activity change, negative = decrease” value is -23.9% (inactive).

Regarding `CC1=Nc2cc(C(=O)NCc3ccc(C)cc3)ccc2Sc2ccc(Cl)cc21`, the “activity change, negative = decrease” value is -15.9% (inactive).

Take `Cn1nnc2c(N3CCN(c4ccccc4)CC3)ncnc21`: the “activity change, negative = decrease” value is -2.02% (inactive).

Take `CCCC(=O)Nc1ccc(NC(=O)c2sc3ccccc3c2Cl)cc1`: the “activity change, negative = decrease” value was -3.72% (inactive).

As for `CN(CC(=O)Nc1cccc(F)c1)CC(=O)Nc1cccc([N+](=O)[O-])c1`, the “activity change, negative = decrease” value is -23.4% (inactive).

Take `CCSC1=C(C#N)C(=O)n2c1cc1c2CCCC1`: the Potency was 31.6 µM [quencher] (active).

Consider `Cc1ccccc1C(=O)Nc1nnc(S(=O)(=O)N(C)c2ccc(Cl)cc2)s1`, for which the “activity change, negative = decrease” value is -20% (inactive).

In the case of `COc1ccc(S(=O)(=O)c2c(Nc3ccc(C)cc3)sc(C(=O)c3ccc(C)cc3)c2N)cc1`, the “activity change, negative = decrease” value is -14.6% (inactive).

Take `Cc1cccc(C(=O)Nc2ccc(-c3nc4ncccc4o3)cc2C)c1`: the “activity change, negative = decrease” value was -4.09% (inactive).

As for `CCOC(=O)Cc1csc(NC(=O)Nc2ccccc2)n1`, the “activity change, negative = decrease” value was -12.3% (inactive).
